This note sets out measurements from PubChem BioAssay.

Activity calls are given as the source filed them. Rule as the data show it: active = inhibition above about 25%; inactive = the rest.

This assay can be described thus: repression of VP16-driven luciferase reporter – cell-based, luminescence, high throughput, counter-screen for SRC1 inhibitor project (AID 588824). Particulars: cell-based VP16 transactivation luciferase luminescence; at 3.6 µM; active compounds read high. A general note: In a reporter assay the amount or activity of a reporter protein is the signal.
By inhibition is commonly meant the change of the read-out against control, counted positive when it falls. With `Cn1c(=O)c2c(nc(Oc3ccc4ccccc4c3)n2C)n(C)c1=O`, the inhibition was 34.7% (active). Next, `CCN(CC)CCCNc1ccc2ncn3c4ccc(O)cc4c(=O)c1c23`: 49.9% (active); `O=C(Nc1nc(-c2ccc(S(=O)(=O)N3CCCC3)cc2)cs1)C1COc2ccccc2O1` (stereo not given): -2.78% (inactive). Next, `Cn1c(=N)n(CC(=O)c2ccc(Cl)c(Cl)c2)c2ccccc21`: -61.4% (inactive); `Cn1c(C(=O)O)c(CC(=O)Nc2ccc3c(c2)OCCO3)c2ccccc21`: -7.4% (inactive); `O=C(Nc1scc(-c2ccc(Br)cc2)c1C(=O)O)c1ccccc1F`: 10.7% (inactive). Regarding `CCN(CC)S(=O)(=O)c1ccc(/C=C/C(=O)Nc2ccc(F)c(F)c2F)cc1`, the inhibition is 28.7% (active).

Consider `Cc1cc(C(=O)COC(=O)c2cccc(NS(C)(=O)=O)c2)c(C)n1CC1CCCO1` (stereo not given), for which the inhibition is -54.4% (inactive). The result for `CCCCC(=O)OCC(=O)C1(O)Cc2c(O)c3c(c(O)c2C(OC2CC(NC(=O)C(F)(F)F)C(O)C(C)O2)C1)C(=O)c1c(OC)cccc1C3=O` (stereo not given) reads 16.3% (inactive).

On to `Cc1[nH]ccc2cc3nc4ccccc4c3cc12`, for which the inhibition is 39.4% (active).

In the case of `COc1cccc(/C=N/NC(=O)C(=O)Nc2ccccc2OC(F)(F)C(F)F)c1O`, the inhibition is 23.4% (inactive). As for `CC(O)CC(C(=O)NNc1ccccc1)C(=O)NNc1ccccc1` (stereo not given), the inhibition was 13.1% (inactive). Next, `COc1ccc(/C=C2\N=C(C(C)(C)C)OC2=O)c(OC)c1`: 3.16% (inactive); `O=C(c1ccncc1)N(Cc1cc2ccccc2[nH]c1=O)C1CCCCC1`: 23.1% (inactive); `CCCCC(=O)NC(c1ccc(N(C)C)cc1)c1ccc2cccnc2c1O` (stereo not given): 55.9% (active). The result for `COc1cccc(CNc2ncnc3ccc(-c4c(C)noc4C)cc23)c1` reads -7.49% (inactive); that for `CCCCCCCCCCCCCCCC[n+]1cccc2ccccc21`, 76% (active); that for `CC(C)(C)OC(=O)NCC(=O)Oc1cc2oc(=O)cc(-c3ccccc3)c2cc1Cl`, 15.3% (inactive). Next, `COC1C(OC(=O)/C=C/C=C/C=C/C=C/C(=O)O)CCC2(CO2)C1C1(C)OC1CC=C(C)C` (stereo not given) (tested in a mixture with another compound): 20.7% (inactive); `Cc1cccc(/C=N/Nc2ccc3ccccc3n2)c1`: -55% (inactive). `C/C(=N\NC(=O)c1nnn(-c2nonc2N)c1-c1ccccc1)c1ccccc1O`: the inhibition is 40.6% (active). As for `O=C(N/N=C/c1cc(Br)ccc1O)c1ccncc1`, the inhibition was 39.9% (active). The result for `N#CC(c1ccc(Cl)cc1)c1ccc2c(C(F)(F)F)cc(C(F)(F)F)nc2n1` (stereo not given) reads 83.3% (active); that for `O=C(CCSc1nc2ccccc2s1)N/N=C/c1c(O)ccc2ccccc12`, 32% (active); that for `COc1cccc(-c2nnc3sc(C4CCCCC4)nn23)c1`, 26.4% (active). `CC(=NNc1nc2ccccc2o1)c1cc2ccccc2cn1`: the inhibition is 86.3% (active). Next, `CCN(CC)c1ccc2cc(NC(=O)CCC(=O)O)c(=O)oc2c1`: 39.2% (active). The result for `CC(C)(C)c1cc(C(=O)N/N=C/c2ccc(O)cc2)n(-c2ccccc2)n1` reads 13.7% (inactive). Regarding `O=C(Nc1ccc([N+](=O)[O-])cc1)Nc1ccc(OC(F)F)c(Cl)c1`, the inhibition is 39.7% (active). The result for `Cc1ccc(NC(=O)C2CCN(c3ncnc4sc(C)c(C)c34)CC2)cc1S(=O)(=O)N(C)C` reads 1.39% (inactive); that for `Cc1ccc2nc(-c3ccncc3)c(NC3CCCC3)n2c1`, 25.7% (active); that for `Nc1ccc(-c2cnc(N)c(C(=O)c3cccnc3)n2)cn1`, 56% (active). Next, `COc1ccc2cc3c(N)nn(C(=O)c4ccc(F)cc4)c3nc2c1`: 36.3% (active); `O=C(Nc1nc(-c2ccccc2)cs1)c1ccc(N2CCOCC2)c([N+](=O)[O-])c1`: 64.8% (active). Regarding `COc1cccc2c1C(=N)c1c(O)c3c(c(O)c1C2=O)CC(O)(C(C)=O)CC3OC1CC(N)C(O)C(C)O1` (stereo not given), the inhibition was -29.4% (inactive). The result for `COc1ccccc1N(C(=O)CCl)c1cn(C(C)=O)c2ccccc12` reads 18.7% (inactive); that for `CCOC(=O)c1ccccc1OC(=O)NNc1ccccc1`, 38.8% (active); that for `O=C(Nc1ccc(S(=O)(=O)N2CCCCC2)cc1)c1ccc(CN2CCOCC2)cc1`, 47.1% (active). For `Cc1sc(NC(=O)Cc2ccc3c(c2)OCO3)nc1-c1ccc2c(c1)CCN2C(=O)c1ccc(F)cc1`, the inhibition is 25.9% (active). Next, `COc1ccc2[nH]c3c(c2c1)CCNC3=O`: 33.7% (active).
